Screening data (PubChem BioAssay)
Compounds with a hit are over-represented: about 3.3% of the library has one in this group of screens.
Mcl-1 Bim block = inhibitors of Bim-Mcl-1 interaction, human; inhibition, % at 10 µM; actives 0.1% (n = 190,000); Q07820; Bead-based flow cytometry, Bim peptide-Mcl-1 binding; in the data active = inhibition above about 40%;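 also: 0% = no compound tracer wells and 100% = peptide blocker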
Target sequence (Q07820 whole entry, looked up): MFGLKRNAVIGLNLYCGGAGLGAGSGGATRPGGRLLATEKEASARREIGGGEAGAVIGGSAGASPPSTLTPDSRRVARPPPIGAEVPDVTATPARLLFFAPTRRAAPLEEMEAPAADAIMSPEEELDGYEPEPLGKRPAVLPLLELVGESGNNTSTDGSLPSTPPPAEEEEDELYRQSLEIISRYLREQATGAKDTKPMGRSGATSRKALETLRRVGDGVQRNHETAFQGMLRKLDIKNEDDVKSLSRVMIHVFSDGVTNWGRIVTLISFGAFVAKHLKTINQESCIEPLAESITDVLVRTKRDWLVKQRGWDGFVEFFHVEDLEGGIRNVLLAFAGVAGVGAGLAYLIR
Mcl1-Bid inh = disrupts binding of human Mcl-1 to Bid peptide; Q07820; actives 0.97% (n = 220,000); inhibition, % at 21.7 µM; TR-FRET Mcl-1/Bid-Dy647 peptide binding, 1536-well;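 active = compounds that cut the binding signal by more than half at the single screening dose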;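 also: His-tagged Mcl-1 with europium anti-His antibody binding Bid BH3 peptide; 0% = Mcl-1 plus peptide wells and 100% = peptide-only wells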
14-3-3 Bad PPI = disrupts binding of bovine 14-3-3 zeta to phospho-Bad peptide; P63103; actives 0.71% (n = 220,000); TR-FRET 14-3-3zeta/Dy647-pBad peptide displacement, 1 h; inhibition, % at 21.7 µM;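 active = inhibition above about 70%, limit read from the data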;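 also: 0% = full 14-3-3 plus peptide FRET controls and 100% = background without 14-3-3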
Target sequence (P63103 whole entry, looked up): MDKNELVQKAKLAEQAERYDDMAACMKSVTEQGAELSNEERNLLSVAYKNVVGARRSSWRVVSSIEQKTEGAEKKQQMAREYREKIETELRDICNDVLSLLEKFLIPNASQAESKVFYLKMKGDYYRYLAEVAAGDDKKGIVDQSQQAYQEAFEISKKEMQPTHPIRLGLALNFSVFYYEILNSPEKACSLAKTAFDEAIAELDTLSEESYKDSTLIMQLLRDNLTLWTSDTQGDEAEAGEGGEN
eIF4E 4G PPI = blocks eIF4E binding to eIF4G; P63073+Q04637; TR-FRET eIF4E-eIF4GI(517-606) binding, 2 h; inhibition, % at 21.7 µM; actives 0.37% (n = 220,000); AID 782;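 also: 0% = full FRET control wells and 100% = background wells lacking eIF4GI fragment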
NCF1 inh = inhibitors of human p47phox binding; p47phox/p22phox peptide binding, fluorescence polarization, 2 h; inhibition, % at 24.7 µM; actives 0.53% (n = 220,000); AID 1274;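 also: 0% = p47phox with labelled peptide and 100% = labelled peptide alone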
Mcl1-Noxa inh = Mcl-1/Noxa interaction inhibition; Q07820; TR-FRET Mcl-1/Noxa peptide binding, 2 h; inhibition, % at 21.7 µM; actives 1.5% (n = 220,000); AID 1022;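 active = compounds that cut the protein-peptide binding signal by more than 50% relative to plate controls in a single-dose test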;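 also: His-tagged Mcl-1 with rhodamine Noxa BH3 peptide and terbium anti-His antibody; 0% = Mcl-1 plus Noxa peptide wells and 100% = peptide-only wells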
* = called active by the depositor; nt = no result given; [ ] = another dose, or the depositor's remark.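 The calls were made as follows, unless noted: active = inhibition above about 30% (limit read from the data); inactive = the rest.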

SMILES	Mcl-1 Bim block	Mcl1-Bid inh	14-3-3 Bad PPI	eIF4E 4G PPI	NCF1 inh	Mcl1-Noxa inh
Cc1ccccc1Cn1c(=O)n(CCC(=O)NCc2ccc3c(c2)OCO3)c(=O)c2ccccc21	2.0	45.4	8.6	-7.2	37.1*	-4.8
COc1ccc(O)c(C(=O)c2coc(=N)c(C(=O)Nc3ccc(SC(F)F)cc3)c2)c1	2.0	-38.0	-3.2	4.3	-21.8	23.4
CCOCCCNC(=O)c1ccc2c(c1)N=C(CC)c1cc(Br)ccc1S2	0.0	-21.6	-5.9	-3.0	-15.5	-0.7
CC(=O)Nc1ccc(C2=NNC(=Nc3ccc(S(=O)(=O)N4CCOCC4)cc3)SC2)cc1	nt	-20.5	4.3	-0.1	-39.3	80.2*
O=C(CN1CCC(N2CCCCC2)CC1)N1CCCc2ccccc21	-1.0	26.2	86.9*	-3.4	-7.2	31.0
Cc1cc(=O)oc2cc(OCc3ccc(C(=O)OCC(=O)Nc4ccccc4OC(F)F)cc3)ccc12	-2.0	32.7	27.3	6.1	16.0	10.7
Cc1cc([N+](=O)[O-])c(C)cc1-c1ccc(/C=N/NC(=O)Cn2nnnc2N)o1	1.0	52.6*	87.8*	22.5	-90.6	54.9*
O=C(Cn1nc(-c2cccc([N+](=O)[O-])c2)c2ccccc2c1=O)Nc1cccnc1	0.0	3.9	5.8	-6.1	-17.2	23.4
CC1c2ccccc2N(NC(=O)Cc2ccccc2)C1C (centres undefined)	nt	-5.0	-7.0	-2.5	-4.7	-8.2
O=C(Nc1nc(-c2ccccc2)cs1)C1CCCCN1S(=O)(=O)c1ccc(Cl)cc1 (centres undefined)	-4.0	7.1	-4.3	-4.6	-17.9	10.5
c1ccc(Cn2nnc3c(NCc4ccc5c(c4)OCO5)ncnc32)cc1	nt	52.2*	21.5	-12.5	20.8	-14.6
CCN1CCc2c(sc(N)c2C#N)C1	1.0	-12.7	-0.8	0.7	-56.8	43.9
COC(=O)N/N=C/c1ccc(-c2ccc(Cl)cc2Cl)o1	nt	-8.9	7.9	-1.7	-10.9	-11.9
O=C(CN1CCN(C2CCCCC2)CC1)NCCC1=CCCCC1	3.0	50.9*	56.8	-3.8	-4.5	32.8
CCOC(=O)c1ccc(N=Nc2c(C)c(C#N)c(O)[nH]c2=O)cc1	-2.0	-21.8	6.1	11.0	0.2	87.7*
C/C(CCc1ccc2c(c1)OCO2)=N\NC(=O)c1ccccc1	-2.0	-7.4	4.4	-2.3	-1.5	15.1
COC(=O)[C@@H]1C[C@@]2(O)[C@@H](O)[C@@H](O)[C@@H](O)C[C@H]2N1CC(c1ccccc1)c1ccccc1	nt	-55.5	-3.1	-0.6	-22.5	-3.6
O=c1cc(-c2ccccc2)[nH]c2ccccc12	0.0	17.6	13.2	48.5*[fluorescence artefact?]	8.2	13.4
CN(C)c1cccc(NC(=O)C2(C)CC2(Cl)Cl)c1 (centres undefined)	84.0*	-68.3	-4.7	-1.5	-3.4	39.3
O=C(NCc1cccnc1)c1cccc(S(=O)(=O)N2CCCCC2)c1	-1.0	-19.3	-1.8	-4.0	-5.6	-4.8
CCOC(=O)CSc1nnc(-c2cccc(Cl)c2)n1CC	45.0*	-26.7	-2.5	0.0	-7.0	-9.2
COc1cccc(C2C3=C(N=c4s/c(=C\c5ccc(OCC(=O)O)cc5)c(=O)n42)c2ccccc2CC3)c1 (centres undefined)	nt	21.7	69.3	39.9*	-34.1	71.0*
O=C1/C(=C/c2cccs2)Sc2ccccc21	75.0*	10.1	-9.2	-4.5	-1.5	37.8
COc1cc2c(cc1OC)CN(Cc1cccs1)CC2	-1.0	39.9	73.8*	0.4	-1.9	25.9
Oc1c(C(c2cccs2)N2CCN(c3ccccc3)CC2)ccc2cccnc12 (centres undefined)	-6.0	65.1*	50.2	35.5*[fluorescence artefact?]	-35.9	84.6*
SMILES	Mcl-1 Bim block	Mcl1-Bid inh	14-3-3 Bad PPI	eIF4E 4G PPI	NCF1 inh	Mcl1-Noxa inh
O=C(NC(Cc1ccccc1)C(=O)O)c1ccc(S(=O)(=O)N2CCCCC2)cc1 (centres undefined)	2.0	99.2*	-4.2	3.7	-2.1	17.6
O=C1Cc2ccccc2C(c2ccccc2)N1 (centres undefined)	0.0	-12.9	79.2*	-1.4	0.4	-12.1
Cc1ccnn1CCC(=O)N1CCCC(CCC(=O)N2CCN(c3ccccn3)CC2)C1 (centres undefined)	-1.0	-47.4	-18.6	-0.5	14.2	5.2
O=C(O)CCCCCN1C(=O)/C(=C\c2cn(-c3ccccc3)nc2-c2cccs2)SC1=S	nt	89.3*	63.8	45.4*	-5.5	98.6*
O=C(CN1CCN(c2ccc(O)cc2)CC1)Nc1cc([N+](=O)[O-])ccc1Cl	2.0	-2.5	48.9	3.4	24.7	99.0*
NCCCCCc1nnc(SCC(N)=O)o1	0.0	-22.0	-1.0	-3.2	-3.7	8.4
COc1ccc(C(=O)NCc2ccc3[nH]c(C)cc3c2)cc1OC	-1.0	-48.0	-9.1	-1.0	-5.6	7.1
CCOC(=O)CNC(=O)N1CCCC(CCC(=O)NCc2ccc(F)c(F)c2)C1 (centres undefined)	-1.0	-13.1	-18.3	2.1	0.5	11.8
CCC1ON(c2ccccc2)C2c3nc4ccccc4n3CC12 (centres undefined)	nt	-20.4	-1.6	-0.3	-5.0	-4.2
O=C(Nc1cccc(S(=O)(=O)NC2=NCCCCC2)c1)c1cc(-c2ccco2)nc2ccccc12	nt	12.2	40.9	35.3*	-20.5	97.1*
N#Cc1c(Nc2ccccc2)sc(C(=O)c2ccccc2)c1N	0.0	-42.5	-7.9	12.7	-18.8	9.5
O=C(CSc1nnc(-c2ccc(C(F)(F)F)cn2)s1)c1ccccc1	nt	-8.1	3.2	-3.6	-13.2	1.0
O=C(O)CCC(=O)N1CCN(c2ncccc2C(F)(F)F)CC1	nt	-10.7	-17.4	-2.3	1.5	0.9
CC(=O)Nc1ccc(C(=O)OCC(=O)NC(=O)NC2CCCCC2)cc1	0.0	-10.6	-9.4	-7.7	133.3*	16.1
Cc1cccc(C)c1NC(=S)/N=C/N(C)C	0.0	-28.7	5.0	-2.2	91.0*	-1.7
CC1=NN(c2nc3ccccc3[nH]2)C(=O)C1Cc1ccccc1 (centres undefined)	nt	-121.2	-7.3	8.8	-11.4	-72.8
CCOC(=O)NCc1ccc(S(=O)(=O)Nc2ccccc2C)cc1	1.0	-13.9	-2.5	2.4	4.7	1.7
CCC(C)NCCOCCOc1ccc(C)cc1Br (centres undefined)	4.0	29.0	43.3	3.4	3.9	16.4
O=C1C(C=NCc2cccnc2)=C(O)c2ccccc21	0.0	-0.7	-2.2	3.9	3.7	-30.9
Oc1ccc(-c2[nH]ncc2-c2cccc3cccnc23)c(O)c1	-2.0	5.2	-2.8	92.2*	2.0	26.6
COc1cccc(C(=O)NC2CC3CCCC(C2)N3CC(=O)Nc2ccccc2)c1 (centres undefined)	1.0	53.8*	83.3*[fluorescence artefact?]	10.7	58.2*	66.1*
Cc1cccc(/N=C/c2c(O)n(Cc3ccc4c(c3)OCO4)c(=O)c3ccccc23)n1	0.0	2.4	-9.3	-2.4	7.1	15.4
Cc1nn(-c2ccccn2)c2c1C(=O)C(Br)CC2 (centres undefined)	18.0	-8.8	-14.5	7.1	-15.6	54.6*
CCOC(=O)N1CCN(c2nc(C)c3c(n2)CCCC3=O)CC1	0.0	70.8*	-9.5	-2.9	-3.7	27.1
O=C(NNc1c2ccccc2nc2ccccc12)c1cccc(O)c1	-10.0	-39.0	-17.1	-5.5	-24.9	45.6
Cc1ccccc1C(=O)OC1OC(=O)C(Cl)=C1N1CCOCC1 (centres undefined)	-1.0	-22.8	-16.8	1.9	1.8	4.3
O=C(O)C1CCCCC1C(=O)NCCCn1ccnc1 (centres undefined)	-3.0	-50.2	3.3	4.1	36.3*	-1.9
